{"source": "the supplement of paper PMC7380943"}
{"tested_on": "CLZ3 (HCA2 human fibroblast dual HR-NHEJ reporter)", "assay": "NHEJ repair efficiency (GFP+ cells) relative to control (log10 fold); higher = more non-homologous end joining", "conditions": "5 µM; doxycycline 0.5 ug/mL"}
{"compound": "O=C(/C=C/c1ccc(O)cc1)OC[C@H]1O[C@@H](Oc2c(-c3ccc(O)cc3)oc3cc(O)cc(O)c3c2=O)[C@H](O)[C@@H](O)[C@@H]1O", "note": "[Tiliroside]", "NHEJ repair efficiency (log10)": -0.00145}
{"compound": "C/C=C/c1cc(OC)c2c(c1)C(C)C(c1ccc(O)c(OC)c1)O2", "note": "(stereo not drawn) [Dehydrodiisoeugenol]", "NHEJ repair efficiency (log10)": -0.00267}
{"compound": "C[C@@H]1CC[C@]2(C(=O)O[C@@H]3O[C@H](CO)[C@@H](O)[C@H](O)[C@H]3O)CC[C@]3(C)C(=CC[C@@H]4[C@@]5(C)CC[C@H](O)[C@@](C)(CO)[C@@H]5CC[C@]43C)[C@@H]2[C@]1(C)O", "note": "[Pedunculoside]", "NHEJ repair efficiency (log10)": 0.0473}
{"compound": "C[C@@H]1O[C@@H](OC[C@H]2O[C@@H](OCCc3ccc(O)c(O)c3)[C@H](O)[C@@H](O[C@@H]3O[C@@H](C)[C@H](O)[C@@H](O)[C@H]3O)[C@@H]2OC(=O)/C=C/c2ccc(O)c(O)c2)[C@H](O)[C@H](O)[C@H]1O", "note": "[Poliumoside]", "NHEJ repair efficiency (log10)": 0.019}
{"compound": "O=C1C[C@@H](c2ccc(O)cc2)Oc2cc(O)ccc21", "note": "[Liquiritigenin]", "NHEJ repair efficiency (log10)": 0.037}
{"compound": "O=Cc1ccc(O)c(O)c1", "note": "[Protocatechuic aldehyde]", "NHEJ repair efficiency (log10)": -0.212}
{"compound": "C[C@H]1CC[C@@]2(OC1)O[C@H]1C[C@H]3[C@@H]4CC[C@@H]5C[C@@H](O)CC[C@]5(C)[C@H]4CC[C@]3(C)[C@H]1[C@@H]2C", "note": "[Sarsasapogenin]", "NHEJ repair efficiency (log10)": -0.068}
{"compound": "CC(=O)OCC1=C[C@@H]2OC(=O)C3=CO[C@@H](O[C@@H]4O[C@H](CO)[C@@H](O)[C@H](O)[C@H]4O)[C@H]1[C@@H]32", "note": "[Asperuloside]", "NHEJ repair efficiency (log10)": 0.0752}
